Measured values from ChEMBL document CHEMBL1961873, “Compounds: GSK PKIS; Assays: Nanosyn kinase panel” (2012).

Tests used:
[1] = biological target: MAP/microtubule affinity-regulating kinase 3 (Homo sapiens) (UniProt P27448); details: at 1 µM;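 also: reported values are averaged percent inhibition of MARK3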
[2] = biological target: T1, MAP/microtubule affinity-regulating kinase 4 (Homo sapiens) (UniProt Q96L34); details: at 0.1 µM
T1 sequence (whole entry): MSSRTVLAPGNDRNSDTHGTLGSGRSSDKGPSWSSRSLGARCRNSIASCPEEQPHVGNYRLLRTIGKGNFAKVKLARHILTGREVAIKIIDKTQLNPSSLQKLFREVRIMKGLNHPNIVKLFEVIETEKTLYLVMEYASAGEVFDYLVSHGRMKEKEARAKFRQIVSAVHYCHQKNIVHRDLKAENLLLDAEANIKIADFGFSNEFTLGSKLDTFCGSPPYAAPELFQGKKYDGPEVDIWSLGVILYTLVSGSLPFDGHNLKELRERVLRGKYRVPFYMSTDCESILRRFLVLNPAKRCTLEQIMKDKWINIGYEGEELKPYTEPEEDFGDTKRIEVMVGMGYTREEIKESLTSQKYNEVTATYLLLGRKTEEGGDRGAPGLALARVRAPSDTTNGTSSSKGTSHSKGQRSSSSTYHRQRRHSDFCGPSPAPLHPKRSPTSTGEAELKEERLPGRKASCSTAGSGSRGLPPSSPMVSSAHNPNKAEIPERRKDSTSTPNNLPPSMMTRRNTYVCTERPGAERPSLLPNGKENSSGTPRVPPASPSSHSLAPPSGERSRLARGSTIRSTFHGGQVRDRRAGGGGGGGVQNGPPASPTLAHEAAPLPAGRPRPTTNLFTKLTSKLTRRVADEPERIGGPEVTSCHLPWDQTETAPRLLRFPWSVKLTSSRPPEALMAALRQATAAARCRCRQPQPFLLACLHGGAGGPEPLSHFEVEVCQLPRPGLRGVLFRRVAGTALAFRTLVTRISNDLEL

[3] = biological target: T1, MAP/microtubule affinity-regulating kinase 4 (Homo sapiens); details: at 1 µM
[4] = biological target: Maternal embryonic leucine zipper kinase (Homo sapiens) (UniProt Q14680); details: at 0.1 µM
Chain of Maternal embryonic leucine zipper kinase (Homo sapiens) (Q14680 whole entry, looked up): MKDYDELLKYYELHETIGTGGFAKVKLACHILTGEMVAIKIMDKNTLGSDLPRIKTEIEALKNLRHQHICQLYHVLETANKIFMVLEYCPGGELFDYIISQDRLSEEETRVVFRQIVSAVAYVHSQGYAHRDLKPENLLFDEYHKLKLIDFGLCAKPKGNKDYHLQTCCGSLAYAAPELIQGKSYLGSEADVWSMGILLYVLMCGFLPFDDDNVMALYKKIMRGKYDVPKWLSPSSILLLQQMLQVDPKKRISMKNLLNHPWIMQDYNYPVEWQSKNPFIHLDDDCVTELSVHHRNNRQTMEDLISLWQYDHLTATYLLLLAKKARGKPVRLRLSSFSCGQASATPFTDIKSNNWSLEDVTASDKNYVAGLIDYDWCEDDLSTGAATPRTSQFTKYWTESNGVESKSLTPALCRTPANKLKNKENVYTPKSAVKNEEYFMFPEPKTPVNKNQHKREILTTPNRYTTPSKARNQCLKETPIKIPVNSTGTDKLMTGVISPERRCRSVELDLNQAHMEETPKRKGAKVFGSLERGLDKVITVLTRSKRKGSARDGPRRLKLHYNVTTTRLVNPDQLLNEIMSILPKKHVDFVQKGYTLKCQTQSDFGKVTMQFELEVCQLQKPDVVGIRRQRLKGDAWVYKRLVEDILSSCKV

[5] = biological target: Maternal embryonic leucine zipper kinase (Homo sapiens) (UniProt Q14680); details: at 1 µM
[6] = biological target: MAP kinase-interacting serine/threonine-protein kinase 1 (Homo sapiens) (UniProt Q9BUB5); details: at 0.1 µM
Chain of MAP kinase-interacting serine/threonine-protein kinase 1 (Homo sapiens) (Q9BUB5 whole entry, looked up): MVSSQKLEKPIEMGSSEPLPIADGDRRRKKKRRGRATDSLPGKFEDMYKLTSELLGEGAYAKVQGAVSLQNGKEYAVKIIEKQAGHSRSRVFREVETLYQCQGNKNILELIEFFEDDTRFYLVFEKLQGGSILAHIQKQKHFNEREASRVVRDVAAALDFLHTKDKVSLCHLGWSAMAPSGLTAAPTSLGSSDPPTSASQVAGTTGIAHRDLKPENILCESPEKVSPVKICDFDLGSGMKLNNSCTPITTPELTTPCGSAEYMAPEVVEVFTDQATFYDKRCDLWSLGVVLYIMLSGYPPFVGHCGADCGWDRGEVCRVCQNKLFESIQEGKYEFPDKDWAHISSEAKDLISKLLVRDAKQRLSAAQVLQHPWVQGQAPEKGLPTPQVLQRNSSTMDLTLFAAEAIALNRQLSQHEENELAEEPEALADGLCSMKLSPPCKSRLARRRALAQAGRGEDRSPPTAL

[7] = biological target: MAP kinase-interacting serine/threonine-protein kinase 1 (Homo sapiens) (UniProt Q9BUB5); details: at 1 µM
[8] = biological target: MAP kinase-interacting serine/threonine-protein kinase 2 (Homo sapiens) (UniProt Q9HBH9); details: at 0.1 µM
Chain of MAP kinase-interacting serine/threonine-protein kinase 2 (Homo sapiens) (Q9HBH9 whole entry, looked up): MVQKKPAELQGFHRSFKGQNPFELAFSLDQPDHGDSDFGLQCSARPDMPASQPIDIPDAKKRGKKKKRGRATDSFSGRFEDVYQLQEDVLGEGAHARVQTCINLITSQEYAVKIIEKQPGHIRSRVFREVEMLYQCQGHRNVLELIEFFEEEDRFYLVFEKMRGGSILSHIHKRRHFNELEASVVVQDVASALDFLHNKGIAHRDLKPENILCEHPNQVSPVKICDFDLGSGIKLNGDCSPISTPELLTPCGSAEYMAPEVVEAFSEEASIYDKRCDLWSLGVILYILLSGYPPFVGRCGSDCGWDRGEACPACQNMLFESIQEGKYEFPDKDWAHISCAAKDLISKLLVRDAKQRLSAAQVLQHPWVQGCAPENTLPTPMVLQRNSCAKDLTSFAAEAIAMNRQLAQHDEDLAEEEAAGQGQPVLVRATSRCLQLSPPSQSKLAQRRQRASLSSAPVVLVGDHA

[9] = biological target: MAP kinase-interacting serine/threonine-protein kinase 2 (Homo sapiens) (UniProt Q9HBH9); details: at 1 µM
[10] = biological target: Serine/threonine-protein kinase MARK2 (Homo sapiens) (UniProt Q7KZI7); details: at 0.1 µM;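 also: mean percent inhibition of PAR-1Balpha kinase activity, reported from the GSK PKIS screen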
Chain of Serine/threonine-protein kinase MARK2 (Homo sapiens) (Q7KZI7 whole entry): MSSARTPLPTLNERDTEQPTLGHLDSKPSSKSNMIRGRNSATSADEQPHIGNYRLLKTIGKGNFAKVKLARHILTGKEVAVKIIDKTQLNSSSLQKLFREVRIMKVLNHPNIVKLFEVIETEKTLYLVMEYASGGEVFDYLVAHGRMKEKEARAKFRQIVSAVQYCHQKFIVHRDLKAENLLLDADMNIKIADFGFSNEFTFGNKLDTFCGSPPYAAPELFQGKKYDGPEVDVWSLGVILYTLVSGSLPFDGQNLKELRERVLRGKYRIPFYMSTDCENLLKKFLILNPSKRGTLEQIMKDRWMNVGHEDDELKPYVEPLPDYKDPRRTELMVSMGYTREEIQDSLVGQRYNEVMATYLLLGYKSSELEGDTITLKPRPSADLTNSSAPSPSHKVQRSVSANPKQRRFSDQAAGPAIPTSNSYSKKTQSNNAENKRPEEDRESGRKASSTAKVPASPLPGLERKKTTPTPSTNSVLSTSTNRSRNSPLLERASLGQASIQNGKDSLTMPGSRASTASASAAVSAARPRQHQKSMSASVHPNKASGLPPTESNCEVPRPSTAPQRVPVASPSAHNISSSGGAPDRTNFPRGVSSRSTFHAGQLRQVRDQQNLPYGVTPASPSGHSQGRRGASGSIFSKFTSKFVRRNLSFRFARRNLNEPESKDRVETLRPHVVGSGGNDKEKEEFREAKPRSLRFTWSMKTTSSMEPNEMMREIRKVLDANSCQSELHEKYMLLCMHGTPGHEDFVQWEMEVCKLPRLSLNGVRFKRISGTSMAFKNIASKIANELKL

Chain of MAP/microtubule affinity-regulating kinase 3 (Homo sapiens) (P27448 whole entry, looked up): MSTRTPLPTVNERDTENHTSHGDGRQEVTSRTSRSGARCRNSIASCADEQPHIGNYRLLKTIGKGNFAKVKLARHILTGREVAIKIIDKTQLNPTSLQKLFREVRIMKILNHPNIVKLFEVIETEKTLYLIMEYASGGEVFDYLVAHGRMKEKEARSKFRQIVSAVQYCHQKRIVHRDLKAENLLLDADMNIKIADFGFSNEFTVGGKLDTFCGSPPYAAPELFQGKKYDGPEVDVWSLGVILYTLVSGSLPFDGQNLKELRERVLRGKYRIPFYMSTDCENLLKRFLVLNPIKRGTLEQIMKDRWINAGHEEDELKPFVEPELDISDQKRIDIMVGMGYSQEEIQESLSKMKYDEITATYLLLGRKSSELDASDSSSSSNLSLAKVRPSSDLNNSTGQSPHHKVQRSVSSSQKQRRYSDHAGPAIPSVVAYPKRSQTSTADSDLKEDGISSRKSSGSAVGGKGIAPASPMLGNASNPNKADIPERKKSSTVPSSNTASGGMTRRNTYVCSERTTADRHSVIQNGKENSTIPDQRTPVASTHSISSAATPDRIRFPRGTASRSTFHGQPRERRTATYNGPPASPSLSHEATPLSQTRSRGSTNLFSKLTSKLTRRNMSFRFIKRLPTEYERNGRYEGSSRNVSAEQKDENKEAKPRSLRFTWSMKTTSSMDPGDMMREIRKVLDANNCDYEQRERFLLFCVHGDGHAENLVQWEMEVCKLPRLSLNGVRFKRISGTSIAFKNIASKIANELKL

| Structure (SMILES) | inhibition [1] | inhibition [2] | inhibition [3] | inhibition [4] | inhibition [5] | inhibition [6] | inhibition [7] | inhibition [8] | inhibition [9] | inhibition [10] |
| --- | --- | --- | --- | --- | --- | --- | --- | --- | --- | --- |
| COc1ccc(-c2cc(-c3c[nH]nc3-c3ccccn3)ccn2)cc1 | 5.51% | 2.2% | 2.28% | 3.77% | 8.05% | 3.19% | 7.19% | 2% | 6.65% | 2.97% |
| CC1=C(C(=O)Nc2cc(Cl)c3[nH]ncc3c2)C(c2ccc(C(F)(F)F)cc2)CC(=O)N1 (stereo not given) | 9.91% | 1.64% | 3.1% | 5.47% | 7.81% | 2.74% | 7.79% | 2.19% | 5.02% | 1.6% |
| Nc1nc(-c2cccc(Cl)c2)c(-c2ccc3ncccc3n2)s1 | 6.68% | 1.87% | -0.31% | 4.19% | 11.3% | 3.39% | 9.69% | 2.72% | 7.56% | 1.01% |
| COC(=O)c1sc(-n2cnc3cc(OC)c(OC)cc32)cc1OCc1ccccc1C(F)(F)F | 3.04% | 2.41% | 4.85% | 4.31% | 12.6% | 3.55% | 3.3% | 0.22% | -0.04% | -1.89% |
| COc1ccc(-c2cc3c(N)ncnc3o2)cc1 | 4.01% | 0.16% | 1.62% | -3.33% | -1.79% | 0.35% | 2% | 0.74% | 4.21% | -0.22% |
| CC(C)COC(=O)c1ccc2c(c1)/C(=C/Nc1ccc(S(N)(=O)=O)cc1)C(=O)N2 | 88.7% | 24.6% | 77.5% | 50.1% | 93.2% | -1.01% | 6.56% | 1.73% | 13.9% | 25.9% |
| CN(C)CCOc1ccc(-c2nc(-c3ccncc3)c(-c3ccc4c(c3)CC/C4=N\O)[nH]2)cc1 | 4.44% | 0.44% | 2.12% | 1.61% | 3.61% | 1.3% | 7.41% | 1.42% | 5.3% | 1.34% |
| FC(F)(F)c1cccc(-c2nn3ncccc3c2-c2ccnc(Nc3ccc4c(c3)OCCO4)n2)c1 | 3.45% | 0.66% | 1.99% | 1.43% | 4.99% | 1.74% | 3.33% | 0.83% | 1.61% | -1.11% |
| CC(=O)NCc1cccc(C#Cc2cncnc2Nc2ccc(OCc3cccc(F)c3)c(Cl)c2)c1 | 1.66% | 2.33% | 3.13% | 0.79% | 2.93% | 3.79% | 32.1% | 2.64% | 11.8% | 0.37% |
| CCN(CC)S(=O)(=O)c1ccc(OC)c(Nc2ncc(-c3ccccc3)o2)c1 | 18.7% | -1.02% | 0.8% | -0.34% | 7.01% | 1.28% | 5.6% | 1.51% | 2.53% | 0.71% |
| c1ccc(-c2nc3n(c2-c2ccc4c(c2)OCO4)CCC3)nc1 | 4.15% | 1.03% | 2.7% | 2.58% | 4.77% | 1.71% | 3.75% | 0.98% | -0.19% | 2.71% |
| CS(=O)(=O)CCNCc1coc(-c2ccc3ncnc(Nc4ccc(OCc5ccccc5)cc4)c3c2)c1 | 3.7% | 1.75% | 1.07% | 3.52% | 6.96% | 3.46% | 9.67% | 3.42% | 14.1% | -0.55% |
| O=S(=O)(CCNCc1ccc(-c2ccc3ncnc(Nc4ccc(OCc5cccc(F)c5)c(Cl)c4)c3c2)o1)c1ccccc1 | 5.8% | 3.85% | 2.5% | 5.2% | 3.07% | 2.9% | 5.96% | 0.8% | 4.95% | 0.66% |
| CCN1CCC(CC(=O)Nc2n[nH]c3nnc(-c4cccc(F)c4F)cc23)CC1 | 2.57% | 2.32% | 2.11% | 3.71% | 2.39% | 1.66% | 2.05% | 1.98% | 2.98% | -2.03% |
| COc1cc(N2CCN(C(C)C)CC2)ccc1Nc1nc(Nc2ccc(F)cc2C(N)=O)c2cc[nH]c2n1 | 67.4% | 4.23% | 37.8% | 18% | 78.3% | 0.9% | 1.83% | 1.81% | 8.99% | 5.75% |
| CN1CCC(n2cnc(-c3ccc(F)cc3)c2-c2ccnc(N)n2)CC1 | 6.18% | 0.14% | 0.48% | 2.15% | 12.9% | 8.32% | 41.2% | 3.66% | 16.9% | -1.15% |
| Cc1cccc(Nc2ncc(-c3ccccc3)o2)c1 | 9.41% | 1.51% | 6.57% | 3.78% | 9.64% | 1.9% | 1.76% | 3.35% | 8.3% | 2.22% |

| Structure (SMILES) | inhibition [1] | inhibition [2] | inhibition [3] | inhibition [4] | inhibition [5] | inhibition [6] | inhibition [7] | inhibition [8] | inhibition [9] | inhibition [10] |
| --- | --- | --- | --- | --- | --- | --- | --- | --- | --- | --- |
| COc1cc2ncn(-c3cc(OCc4ccccc4C(F)(F)F)c(C(=O)N(C)C)s3)c2cc1OC | 3.36% | -0.78% | 0.92% | 2.15% | 1.97% | 0.52% | 3.31% | -0.13% | 2.71% | -2.4% |
| Fc1ccc(-c2nn3ccccc3c2-c2ccncc2)cc1 | -0.24% | 0.11% | -0.34% | 3.07% | 6.94% | 0.31% | 3.36% | -0.39% | 3.58% | -0.63% |
| c1cc(-c2cnn3nc(N4CCOCC4)ccc23)nc(NC2CC2)n1 | 12.9% | 1.01% | 5.05% | 8.27% | 43.9% | 4.33% | 19.8% | 7.65% | 42.5% | 0.85% |
| Cc1ccc(O)cc1Nc1ccnc2cc(-c3ccccn3)ccc12 | 10.8% | 2.1% | 3.98% | 1.72% | 3.79% | 3.8% | 6.21% | 1.72% | 4.94% | 0.54% |
| CNC(=O)c1cc(-c2ccc(F)cc2)cc(-c2ccc(S(=O)(=O)N3CCCC3)cc2)c1N | 2.91% | 0.61% | 1.19% | 4.19% | 3.17% | 0.63% | 0.76% | -0.84% | -0.59% | 2.35% |
| CC(C)(CO)CNC(=O)c1ccc2c(c1)/C(=N/Nc1ccc(S(N)(=O)=O)cc1)C(=O)N2 | 36.6% | 7.2% | 42.6% | 18.8% | 72.7% | 0.85% | 3.37% | -0.26% | 9.44% | 3.29% |
| COc1ccc(-c2oc3ncnc(N)c3c2-c2ccc(NC(=O)Nc3cc(C(F)(F)F)ccc3F)cc2)cc1 | 5.58% | 1.52% | 5.32% | 4.39% | -9.28% | 9.84% | 46.6% | 9.42% | 56.3% | 0.01% |
| Cc1ccc2c(-c3ccnc(Nc4ccccc4)n3)c(-c3ccc(F)cc3)nn2n1 | 0.65% | 1.31% | 1.67% | 1.41% | 5.51% | 0.98% | 1.88% | 0.04% | 0.75% | 0.87% |
| CCn1cc(-c2ccnc3[nH]ccc23)c(-c2cccc(NC(=O)Nc3ccc(OCc4ccccc4)cc3)c2)n1 | 2.97% | 1.33% | 2.66% | -3.14% | -3.15% | 0.36% | 1.39% | -1.1% | -0.1% | -0.11% |
| Clc1ccc(-c2nn3ncccc3c2-c2ccnc(Nc3ccccc3)n2)cc1 | 8.43% | 0.1% | 1.26% | 2.47% | 1.1% | 0.8% | 3.07% | 0.53% | 1.38% | 0.74% |
| NS(=O)(=O)c1ccc(N/N=C2\C(=O)Nc3ccc4ncccc4c32)cc1 | 40.9% | 11.4% | 52% | 50.3% | 93.4% | 4% | 19.4% | 2.52% | 20.4% | 5.97% |
| CCCN1CCC(c2ccc(Nc3nc(Nc4cc(F)ccc4C(N)=O)c4cc[nH]c4n3)c(OC)c2)CC1 | 66.6% | 7.27% | 42.6% | 21.7% | 78.7% | 5.57% | 10.7% | 3.26% | 7.76% | 7.99% |
| CNC(=O)c1cncc(/C=C/c2ccccc2Cl)c1 | -4.55% | -0.44% | 2.25% | 0.11% | -3.52% | 4.17% | 23.1% | 6.83% | 17.6% | 1.5% |
| COc1cc(/C=N/Nc2ncnc3[nH]ncc23)ccc1O | 30.6% | 1.99% | 15.4% | 15.3% | 75.5% | 4.69% | 22.6% | 3.33% | 25.7% | 4.08% |
| CCn1c(-c2nonc2N)nc2cnc(Oc3cccc(NC(=O)c4ccc(N(C)C)cc4)c3)cc21 | 12.2% | 0.81% | 3.87% | 8.41% | 44.2% | 2.31% | 11.5% | 3.41% | 27.8% | 0.56% |
| CCn1c(-c2nonc2N)nc2c(C#CC(C)(C)O)nc(OC[C@H](N)c3ccccc3)cc21 | 35.4% | 1.25% | 18.4% | 17.7% | 82.1% | 1.77% | 2.97% | 3.54% | 2.92% | 1.39% |
